# High-throughput results deposited in PubChem by Sanford-Burnham Center for Chemical Genomics.
# Most compounds without a hit are left out; they make up all but 28% or so of the library.
# Pyk2 oligo antag – antagonists of human Pyk2 oligomerization; Q14289; z-score (the deposit names both 25 µM and 10 µM); Q293 cells, Pyk2 FERM NanoBiT luminescence; hits give low values; 99,000 tested, 0.83% active;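 active means Z-score of -3 or lower, scaled per plate to the spread of control and sample wells; inactive means z-score above -3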;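 further: negative z-score means lost luminescence so less FERM oligomerization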
# CYP2C19 act – increases human CYP2C19 enzyme activity | P33261 | recombinant CYP2C19, luciferin-H EGE luminescence; hits give high values; 0 = fully inhibited enzyme, 1 = untreated enzyme | activation factor at 5 µM | 96,000 tested, under 10 active;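 active means activation factor of at least 2 at 5 µM in the primary screen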;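 further: 0 = wells with 2.5 mM tranylcypromine and 1 = vehicle-only wells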
# CYP2C9 activ – activators of human CYP2C9; P11712; recombinant CYP2C9, luciferin-H conversion, luminescence; hits give high values; factor 1 = untreated enzyme, 0 = blocked; activation factor at 5 µM; 96,000 tested, 1.4% active; AID 1024;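 active means activation factor of 2 or more for CYP2C9 at a 5 µM dose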;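 further: 0 = sulfaphenazole-blocked wells and 1 = vehicle-only wells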
# Target sequence (P11712 whole entry, looked up): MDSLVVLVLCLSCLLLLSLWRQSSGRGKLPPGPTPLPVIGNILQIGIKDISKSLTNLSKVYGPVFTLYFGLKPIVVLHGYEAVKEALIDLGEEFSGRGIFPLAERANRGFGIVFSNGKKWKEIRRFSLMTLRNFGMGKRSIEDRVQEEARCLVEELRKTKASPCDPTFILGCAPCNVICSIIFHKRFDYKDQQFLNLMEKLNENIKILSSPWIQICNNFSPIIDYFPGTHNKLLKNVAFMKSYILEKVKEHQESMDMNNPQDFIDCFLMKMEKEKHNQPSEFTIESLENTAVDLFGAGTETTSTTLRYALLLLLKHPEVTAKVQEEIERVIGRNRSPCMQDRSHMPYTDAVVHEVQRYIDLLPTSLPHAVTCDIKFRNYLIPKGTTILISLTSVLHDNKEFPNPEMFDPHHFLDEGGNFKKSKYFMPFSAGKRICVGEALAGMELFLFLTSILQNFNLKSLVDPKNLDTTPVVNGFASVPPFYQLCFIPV
# CYP2C19 inhib – human CYP2C19 inhibition | CYP2C19 Supersomes, luciferin-H EGE luminescence, 30 min | inhibition, % at 5 µM | 96,000 tested, 21% active | AID 778;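 active means CYP2C19 inhibition above a set limit at 5 µM in the primary screen, cut at about 50% in these data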;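 further: plate controls were negative control wells for no effect and 2.5 mM tranylcypromine positive control for full effect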
# CYP2C9 inh – human CYP2C9 inhibition; P11712; CYP2C9 Supersomes, luciferin-H conversion, luminescence; inhibition, % at 5 µM; 96,000 tested, 20% active; AID 777;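 active means blocking of liver enzyme CYP2C9 beyond about 50% at 5 µM, limit read from the data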
# * = called active by the depositor; . = not tested or not shown.
SMILES,Pyk2 oligo antag,CYP2C19 act,CYP2C9 activ,CYP2C19 inhib,CYP2C9 inh
CCS(=O)(=O)N1CCN(Cc2ccccc2OC)CC1,-0.06,0.1,0.8,89.3*,15.2
CCN(CC)CCNC(=O)c1c(C)oc2cc(Br)c(OC)cc12,0.81,0.9,0.7,11.9,27.6
O=C(Cc1cccs1)N1CCC(c2nc3c(nnn3Cc3ccccc3)c(=O)[nH]2)CC1,-0.5,0.5,0,48.4,97.0*
COCc1cc(C)nc(SCC(=O)Nc2ccccc2C)c1C#N,-1.1,0.1,0.7,94.2*,28.0
Cc1cc(=O)n(CC(C)O)c(O)c1C#N (stereo not drawn),-0.15,.,.,.,.
Cc1cc(Nc2ccccc2)c2c([N+](=O)[O-])c(C)cc(C)c2n1,-0.32,0.2,0.2,78.1*,81.4*
CC(C)(C)c1csc(NC(=O)CSc2nc3ccccc3c(=O)[nH]2)n1,-0.53,0.3,0.1,67.2*,94.2*
COC(=O)C1=C(N)Oc2cc(C)n(Cc3ccncc3)c(=O)c2C1c1cccnc1 (stereo not drawn),-0.32,.,.,.,.
CCCN1C(=O)c2cc(C(=O)Nc3ccccc3CC)ccc2C1O (stereo not drawn),.,0.9,1,11.6,-3.9
O=C(CCN1CCc2ccccc2C1)Nc1cccc(F)c1,0.43,0.1,0.5,91.5*,49.6
O=C(CCNS(=O)(=O)c1ccc(Br)s1)Nc1ccc(Cl)cc1,-1.31,0.6,2*,41.5,-99.8
O=C(CSCc1ccc(Cl)cc1)NCc1ccc2c(c1)OCO2,-0.72,0.7,0,31.6,99.8*
Cc1cc(C)nc(SCc2nnc(SCC(=O)Nc3c(C)cccc3C)o2)n1,0.24,.,.,.,.
O=C(CCC1CCCCC1)N1CCN(Cc2ccc3c(c2)OCO3)CC1,-0.49,0.1,0.1,91.4*,86.8*
Fc1ccc(COc2ccccc2CNCc2ccncc2)cc1,-0.46,.,.,.,.
Cc1ccc(C2=Nc3ccccc3NC(C)(c3ccc(C)o3)C2)o1 (stereo not drawn),-1.72,0.1,0.3,94.8*,68.7*
Cc1nc(-c2ccccc2O)n(-c2ccccc2)n1,1.12,0.5,0.3,53.4*,68.0*
O=C(CSc1nnnn1C1CCCCC1)NCCc1ccccc1,0.76,0.9,0.9,9.3,14.9
Cc1ccc(CN(CC(=O)N/N=C/c2ccccc2[N+](=O)[O-])S(=O)(=O)c2ccc(C)cc2)cc1,-1.42,0,0.2,96.7*,84.7*
COc1ccc(CNC(=O)c2cnc3n(c2=O)CCS3)cc1,.,0.8,0.9,23.3,9.9
CC1Cc2ccccc2N1C(=O)CN1C(=O)CN(C)C(=O)c2ccccc21 (stereo not drawn),1.51,1.1,1.3,-7.6,-30.9
CC1CN(Cc2ccc(C#N)cc2Cl)CC(C)O1 (stereo not drawn),-0.69,1,1,-2.9,1.4
O=C(OCC(=O)N1CCN(C(=O)c2ccco2)CC1)c1cc(=O)c2ccccc2o1,-0.39,1,1,-4.8,4.6
CC1CCCC(C)N1S(=O)(=O)c1ccc(S(=O)(=O)NCCc2ccncc2)cc1 (stereo not drawn),0.02,.,.,.,.
CCOC(=O)CNC(=O)c1ccccc1,0.67,1.1,1,-7.7,3.8
SMILES,Pyk2 oligo antag,CYP2C19 act,CYP2C9 activ,CYP2C19 inhib,CYP2C9 inh
c1ccc(NCc2cccnc2)cc1,-1.07,0.9,0.9,10.1,6.4
O=C(CCn1c(=O)c2ccccc2n(Cc2cccnc2)c1=O)NCc1ccc2c(c1)OCO2,0.65,0.2,0.3,77.0*,69.4*
O=C(NCCc1csc(-c2ccccc2)n1)c1cccs1,.,1,0.3,-3.5,73.9*
CS(=O)(=O)N(CC(=O)N1CCN(Cc2ccc3c(c2)OCO3)CC1)Cc1ccc(Cl)cc1,0.29,0.5,0.4,46.3,61.6*
COc1cccc(CNn2cnnc2)c1OCc1ccc(F)cc1,0.43,0.1,0.4,86.4*,57.0*
CC1CCCN(c2nc3ccccc3nc2C(C#N)C(=O)OC2CCCCC2)C1 (stereo not drawn),.,1,0.8,2.9,17.0
Cc1ccc(Nc2c([N+](=O)[O-])ccc3c2=NC2(CCCCC2)N=3)cc1,-2.01,0.9,0.7,6.7,32.3
Cc1cc(C)c(C#N)c(SCC(=O)NC2CC2)n1,-0.03,1,1.3,2.7,-27.2
O=C(NCc1ccccc1)c1ccco1,-0.61,.,.,.,.
NC(=O)C1(N2CCCCC2)CCN(C(=O)NC2CCCCC2)CC1,-0.12,1,0.9,1.8,12.6
CCOc1cc(C(=O)OCc2ccc(C(=O)OC)o2)cc(Br)c1OC,.,0.9,0.8,13.5,22.3
CC(C)COCC1CC2(CC(C)C(=O)CC2=O)C(=O)O1 (stereo not drawn),0.16,0.9,0.8,7.6,20.7
CC(C)Cn1cc(C(=O)NC2CCN(Cc3ccccc3)CC2)c2c3ccccc3n(C)c2c1=O,.,0.4,0.8,57.3*,19.0
Cc1cc(C)n(C(=O)c2ccc(C)c(S(=O)(=O)N3CCCCC3)c2)n1,0.58,0.1,0.1,91.2*,90.8*
COC(=O)c1ccc(NC(=O)CSC2=Nc3ccccc3C3CC=NN23)cc1 (stereo not drawn),-0.64,0.3,0.3,67.7*,69.3*
CCOC(=O)C1=C(CSc2nc3ccccc3s2)NC(=O)NC1c1cc(C)ccc1C (stereo not drawn),-2.44,0.3,0.2,67.8*,78.0*
O=C1c2ccccc2C(=O)C1Cc1cccc2ccccc12,-0.63,0.7,0.3,30.6,66.5*
COc1ccc(CCC(=O)N2c3ccccc3CC2C)cc1 (stereo not drawn),-1.53,0,0.4,96.3*,56.8*
O=C(c1cccs1)c1ccc(-c2cccs2)s1,-0.44,0.5,0.3,48.7,73.9*
Cc1ccc(N(CC(=O)NCc2cccnc2)S(C)(=O)=O)cc1C,-0.62,0.2,0.7,83.9*,25.6
C=CCn1c(N)c(C(=O)NCc2ccco2)sc1=S,0.15,0.4,0.4,59.7*,64.0*
COc1ccc(CCNC(=O)COc2ccc(S(=O)(=O)N3CCOCC3)cc2)cc1,0.39,0.8,0.7,23.6,34.1
COc1ccc(S(N)(=O)=O)cc1C(=O)NCC1(N2CCCCC2)CCCCC1,-0.05,1,1.1,0.9,-6.8
CCC(=O)Nc1sc2c(c1C#N)CC(C)(CC)OC2 (stereo not drawn),0.1,0.5,0.9,51.3*,8.4
COc1ccc(S(=O)(=O)Nc2cc(C)on2)cc1OC,-0.02,.,.,.,.
O=C(c1ccc(CS(=O)(=O)c2ccccc2)o1)N1CCOCC1,.,0.8,0.8,18.3,23.2
O=C(Nc1ccc(Cl)cc1)Nc1ccccc1C(=O)NCc1ccco1,-1.34,0.9,0.5,5.7,53.1*
